# Several values for one entry are separate records, joined by “and”; a condition that tells them apart may be missing. Equal values may be shown once. Records with an inconclusive call do not appear. A call without a number means that no potency is given here. Some structures have more than one record in an assay (separate samples or runs), and their calls can disagree. Activity calls are given as the source filed them. Unless noted, calls come from the whole dose curve; as a rule, active = well fitted curve in the direction sought with a large enough effect in the repeat runs; inconclusive = weak or mixed curves; inactive = no such curve, though single readings can be large; an effect the other way counts as inactive or inconclusive.
# Tests used:
# [1] = qHTS assay for small molecule agonists of the p53 signaling pathway (AID 651631; calls by dose curve; note: nearly all actives have a fitted effect of over 15% in size; note: potency is the fitted concentration of half-maximal effect)
# Method in brief: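 p53RE-bla HCT-116 cells; compounds 16 h, 37 °C; LiveBLAzer B/G FRET substrate 2 h RT; fluorescence intensity read-out, qHTS format.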
# [2] = qHTS assay for small molecules that induce genotoxicity in human embryonic kidney cells expressing luciferase-tagged ATAD5 (AID 651632); note: nearly all actives have a fitted effect of over 15% in size; note: potency is the fitted concentration of half-maximal effect
# Method in brief: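 Luminescent reporter readout, HEK293T ATAD5-luc line: 16 hr drug exposure (37C, 5% CO2) followed by Amplite, 30 min RT.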
# [3] = qHTS assay for small molecule agonists of the p53 signaling pathway - cell viability (AID 651633; calls by dose curve; note: nearly all actives have a fitted effect of over 30% in size; note: potency is the fitted concentration of half-maximal effect)
# Method in brief: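 Viability counter-read: CellTiter-Glo luminescence (30 min, room temperature) in the same p53RE-bla plates. These plates had been exposed to compounds for 16 h at 37 C.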
# [4] = qHTS assay for small molecule disruptors of the mitochondrial membrane potential - cell viability (AID 720634; calls by dose curve; note: nearly all actives have a fitted effect of over 20% in size; note: potency is the fitted concentration of half-maximal effect)
# Method in brief: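 HepG2, 1 hr compound, 37 C. ATP luminescence via CellTiter-Glo, 30 min RT, same well as m-MPI.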
# [5] = qHTS assay to test for compound auto fluorescence at 590 nm (red) in HepG2 cells (AID 720674)
# Method in brief: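 1 hr compound incubation on HepG2 cells, 37 C, 5% CO2; plate read ex 540 nm / em 590 nm; intensities reported as Rose Bengal sodium equivalents.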
# [6] = qHTS assay to test for compound auto fluorescence at 535 nm (green) in HepG2 cells (AID 720675)
# [7] = qHTS assay to test for compound auto fluorescence at 460 nm (blue) in HEK293 cells (AID 720678)
# Method in brief: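 HEK293, 2,000 cells/well, 10% dialyzed FBS; attach 4-5 hr 37C; pin compound or DMSO; o/n 37C/5% CO2; fluorescence 405/460 nm; triamterene-equivalent units.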
# [8] = qHTS assay to test for compound auto fluorescence at 590 nm (red) in HEK293 cells (AID 720679)
# Method in brief: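 Intensity at 540nm excitation and 590nm emission is reported as Rose Bengal sodium-equivalent autofluorescence. Measurements followed overnight exposure (37C, 5% CO2) of HEK293 cells, 2,000 per well, to 23 nL compound.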
# [9] = qHTS assay for small molecule disruptors of the mitochondrial membrane potential (AID 720635); note: potency is the fitted concentration of half-maximal effect
# Method in brief: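 Mitochondrial membrane potential tracked with Mito-MPS dye, red aggregates (ex 540/em 590 nm) against green monomers (ex 490/em 535 nm). Compound treatment 1 hr at 37C, dye 30 min in HepG2.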
# [10] = qHTS assay for small molecules that induce genotoxicity in human embryonic kidney cells expressing luciferase-tagged ATAD5 - cell viability (AID 651634; calls by dose curve; note: nearly all actives have a fitted effect of over 25% in size)
# Method in brief: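 Viability read: CellTiter-Fluor fluorescence, 30 min at 37C. Cells: HEK293T, luciferase-tagged ATAD5. Exposure: 15.5 hr, 37C, 5% CO2, compound or DMSO vehicle.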
SMILES,Potency [1],Potency [2],Potency [3],Potency [4],outcome [5],Potency [6],Potency [7],outcome [8],Potency [9],Potency [10]
NC(Cc1ccc(Cl)cc1)C(=O)O (centres undefined),inactive,inactive,inactive,inactive,inactive,inactive,inactive,inactive,–,–
CC(C(O)c1ccc(O)cc1)N1CCC(Cc2ccccc2)CC1 (centres undefined),inactive,inactive,inactive,inactive,inactive,inactive,inactive,inactive,–,–
CC(C)(O)CCC(C)(C)O,inactive,inactive,inactive,–,–,inactive,inactive,inactive,inactive,–
CCN(CC)C(=O)Nc1ccc(OCC(O)CNC(C)(C)C)c(C(C)=O)c1 (centres undefined),inactive,inactive,inactive,–,inactive,inactive,inactive,–,–,inactive
O=c1n(CC2CO2)c(=O)n(CC2CO2)c(=O)n1CC1CO1 (centres undefined),13.3 µM (active) and 8.58 µM (active) and 8.63 µM (active),23.7 µM (active) and 24.2 µM (active) and 54.5 µM (active),inactive,–,inactive,inactive,inactive,inactive,inactive,inactive
c1cnc2cc3c(cc2n1)C1CNCC3C1,inactive,inactive,inactive,–,inactive,inactive,–,inactive,inactive,inactive
CC[C@@H](N)CO,inactive,inactive,inactive,–,inactive,inactive,inactive,–,–,–
CN1C(=O)c2ccc([N+](=O)[O-])cc2C1=O,inactive,inactive,inactive,–,inactive,inactive,inactive,–,61.1 µM (active),inactive
CC(=O)Nc1ccc(C(=O)CCl)cc1,inactive and 24.3 µM (active),inactive and 24.3 µM (active),inactive and 30.6 µM (active),inactive and 27.3 µM (active),inactive,inactive,inactive,inactive,inactive and 27.3 µM (active),–
OCCN1CCNCC1,inactive,inactive,inactive,inactive,inactive,inactive,inactive,inactive,inactive,–
CC(=O)OCC1=C(C(=O)O)N2C(=O)[C@@H](NC(=O)Cc3cccs3)[C@H]2SC1,inactive,inactive,inactive,–,–,inactive,inactive,inactive,inactive,inactive
CCC(CO)(CO)COCC(CC)(CO)CO,inactive,inactive,inactive,–,inactive,inactive,–,inactive,inactive,–
